From PubChem BioAssay
Rows were chosen to be rich in hits. Some 12% of all compounds tested hit in one or more screens of this group.
Sfp PPTase inh = qHTS Assay for Inhibitors of Bacillus subtilis Sfp phosphopantetheinyl transferase (PPTase); 4'-phosphopantetheinyl transferase ffp (Bacillus subtilis), Q9F4F7; Biochemical Sfp PPTase activity, qHTS; Potency, µM, most hits filed as inhibitors; hit rate 3.5% among 310,000; AID 1490, 2009;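 note: the enzyme is Sfp with the accession as filed and its product quenches rhodamine fluorescence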
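Reaction rates are the 30-min fluorescence difference (ex 525, em 598 nm) in wells containing 15 nM Sfp, 5 uM rhodamine-CoA and 12.5 uM BHQ-2-YbbR at pH 7.6 with 10 mM MgCl2.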
JMJD2A Tudor = qHTS Assay for Inhibitors of JMJD2A-Tudor Domain; AlphaScreen JMJD2A-Tudor / H3K4me3 peptide binding; Potency, µM (titrated, usually from 114 µM), most hits filed as inhibitors; AID 504339, 2011; hit rate 4.4% among 390,000; Lysine-specific demethylase 4A (Homo sapiens), O75164; note: nearly all actives have a fitted effect of over 50% in size
HP1b binding inh = HTS for Inhibitors of HP1-beta Chromodomain Interactions with Methylated Histone Tails; AlphaScreen HP1-beta / biotin-H3K9me3 peptide binding; Potency, µM (titrated, usually from 114 µM), usual class: inhibitors; hit rate 0.56% among 390,000; AID 540317, 2011; note: nearly all actives have a fitted effect of over 70% in size
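Compound inhibition of the preformed complex between 50 nM HP1-beta and 50 nM biotinylated H3K9me3 peptide was read by AlphaScreen. Buffer was PBS pH 7.4 with 0.01% Tween-20. Incubations ran 30 min at room temperature, with 10 ug/mL donor/acceptor beads.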
BAZ2B inh = qHTS Assay for Inhibitors of BAZ2B; Bromodomain adjacent to zinc finger domain protein 2B (Homo sapiens), Q9UIF8; AlphaScreen BAZ2B-H3K14Ac peptide displacement; hit rate 4.4% among 360,000; Potency, µM (series often up to 114 µM), hits mostly inhibitors; note: nearly all actives have a fitted effect of over 60% in size
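AlphaScreen displacement of biotin-H3(5-23)K14Ac peptide (50 nM final) from BAZ2B (50 nM final) in PBS pH 7.4, 0.01% Tween-20; complex preformed 30 min RT, then compounds (top 110 uM) 30 min RT, beads 20 min dark.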
G9a inh = qHTS Assay for Inhibitors of Histone Lysine Methyltransferase G9a; G9a H3K9 monomethylation, AlphaScreen, 2 h; Potency, µM (doses to about 102 µM), hits mostly inhibitors; hit rate 8.8% among 350,000; note: nearly all actives have a fitted effect of over 75% in size
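AlphaScreen read-out: biotin-H3K9 peptide (500 nM) methylation by 20 nM enzyme with 20 uM SAM, 2 h at room temperature after 15 min compound preincubation; anti-monomethyl H3K9 antibody plus donor/acceptor beads, 10 min dark.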
L3MBTL1 inh = qHTS Assay for the Inhibitors of L3MBTL1 | AlphaScreen L3MBTL1–H3K9me1 peptide binding | hit rate 0.66% among 230,000 | Potency, µM (highest dose often 57.1 µM), most hits filed as inhibitors | Lethal(3)malignant brain tumor-like protein 1 (Homo sapiens), Q9Y468; note: nearly all actives have a fitted effect of over 60% in size
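L3MBTL1 50 nM + b-AHA-H3(1-15)K9me1 75 nM, 30 min RT; compound added, 30 min RT; streptavidin donor/Ni-chelate acceptor beads 10 ug/mL each final, 30 min RT dark; AlphaScreen read.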
A number is an active result; . = inactive; ? = inconclusive; / = no result given; [ ] = dose if it differs, or a comment. Calls come from the whole dose curve; as a rule, active = well fitted curve in the direction sought with a large enough effect; inconclusive = small, poorly fitted or top-dose-only effect, or another doubt; inactive = no such curve, though single readings can be large; an effect the other way counts as inactive or inconclusive.

SMILES	Sfp PPTase inh	JMJD2A Tudor	HP1b binding inh	BAZ2B inh	G9a inh	L3MBTL1 inh
CCN(CC)S(=O)(=O)c1ccc2c(c1)nc(SCC(=O)N1CCOCC1)n2-c1ccccc1OC	.	.	.	?	31.6µM	.
Cc1oc(-c2ccccc2)nc1CS(=O)CC(=O)N1CCc2ccccc2C1 (stereo not given)	50.1µM	.	.	.	22.4µM	/
O=C(Nc1ccc(OCc2cc(=O)n3c4c(sc3n2)CCCC4)cc1)c1ccccc1	/	.	.	.	.	/
CCNc1nc(NCC)nc(N/N=C/c2ccc([N+](=O)[O-])o2)n1	.	.	.	?	1.8µM	/
Cc1ccccc1NC(=S)N(CCN(C)C)C(C)c1cccnc1 (stereo not given)	.	.	.	.	.	/
CCCCCOc1ccc(Br)cc1/C(C)=N/NC1=NCCN1	?	.[11.4 µM]	.	.	8.91µM	.
COc1ccc2ccc(O)c(CN3CCN(S(=O)(=O)c4cc([N+](=O)[O-])ccc4C)CC3)c2c1	/	.	.	.	1.3µM	.
Cc1nccn1CC(=O)c1ccc(O)c(O)c1	/	20µM	.	56.2µM	.[0.501 µM]	.
O=c1c2ccccc2cnn1Cc1n[nH]c(=S)n1-c1ccccc1	?	25µM	.	.	7.9µM	.
COc1ccc(C(C(=O)NC2CCCC2)N(C(=O)c2ccco2)c2ccc(OC)c(OC)c2)cc1 (stereo not given)	.	.	.	.	.	.
O=C(O)c1ccccc1SC1CC(=O)N(c2ccccc2)C1=O (stereo not given)	79µM	?	.	.	?	.
O=c1[nH]c(=O)c2nnc(N/N=C/c3ccccc3F)nc2[nH]1	.	.	.	.	.	/
COCCCc1cc(F)c(S(=O)(=O)N2CCN(S(=O)(=O)c3ccc4c(c3)OCCO4)CC2)cc1F	/	.	/	/	/	/
COc1cccc(C(=O)Nc2ccc(NC(=O)C3CC3)nc2)c1	.	.	.	.	40µM	/
Cc1ccc[n+](C2C(c3ccc([N+](=O)[O-])cc3)C(C#N)=C([S-])NC2(O)C2CC2)c1 (stereo not given)	25µM	.	.	?	16µM	/
Cc1ccc(Nc2nc(CSc3nnc(-c4ccncc4)n3C)cs2)cc1	39.8µM	.	.	.	39.8µM	.
COc1ccc(C(=O)Nc2ccc3nc(N4CCOCC4)sc3c2)cc1OC	/	.	.	.	.[12.7 µM]	.
COc1ccccc1Nc1c2c(nc3ccc(NC(=O)c4ccc(N(C)C)cc4)cc13)CCCC2	/	16µM	.	4µM	7.9µM	/
COc1cc(/C=C2\CCCc3c2nc2ccccc2c3C(=O)O)cc(OC)c1O	11µM	?	.	.	/	.
COc1ccccc1N1C(=O)CC(Nc2ccc(N3CCOCC3)cc2)C1=O (stereo not given)	79.4µM	?	?	?	?	.
O=P1(O)OP(=O)(O)OP(=O)(O)O1.[Al]	.	/	/	/	/	/
C=C(COC)C1=CCC(C(=O)OC)(C(=O)OC)[C@@H](C[N+](=O)[O-])c2ccccc21	.	/	/	/	/	/
CCCC(O)c1nc2ccccc2n1CCCCOc1ccc(OC)cc1 (stereo not given)	/	.	.	.	.	/
O=C(NCC1CCCCC1)c1ccc(=O)[nH]c1	.	.	.	.	44.7µM	/
O=C(CCCN1C(=O)/C(=C\c2cccs2)SC1=S)Nc1cccc(C(=O)O)c1	.	?	.	.	?	/
COc1ccc(CNC(=O)c2sc3nc4n(c(=O)c3c2C)CCCC4)cc1	/	89.1µM	.	44.7µM	14.1µM	/
COC(=O)C1=C(C)NC(=O)/C1=C\c1ccc2c(c1)OCO2	.	.	.	.	/	.
Cc1ccc(S(=O)(=O)Nc2ccc(N3CCOCC3)cc2)cc1	.	.	.	56.2µM	79.4µM	/
